# Measurements: PubChem BioAssay (NCATS)
# Results filed as inconclusive are left out. A call without a number means that no potency is given here. Calls of active or inactive are those of the source. The call rests on the fitted dose curve; in most records, active means well fitted inhibition curve with a large enough effect; inconclusive means small, poorly fitted or top-dose-only effect; inactive means flat fitted curve, though single readings scatter.
# Target: Luciferin 4-monooxygenase (Photinus pyralis) (UniProt P08659)
# Test: Biochemical firefly luciferase enzyme assay for NPC (AID 624030); further: nearly all actives have a fitted effect of over 70% in size
# Settings: purified P. pyralis luciferase, luminescence, 5 min; series mostly up to 58.6 µM
# Source text: Charcot-Marie-Tooth-Association [CMTA] National Center for Advancing Translational Sciences [NCATS] Charcot-Marie-Tooth (CMT) disease was first characterized by Jean-Martin Charcot and Pierre Marie in France and, independently, by Howard Henry Tooth in England in 1886. CMT is one of the most common inherited neurological diseases, affecting approximately 1 in 2,500 Americans. […] The most prevalent type of CMT is known as CMT1A and caused by a duplication of the PMP22 gene which leads to over-expression of this protein. PMP22 is a glycosylated intrinsic membrane protein accounting for 2-5% of the myelin protein content, and its over-expression results in demyelination and subsequently axonal loss. A pair of cellular transcription-based assays was developed in the S16 rat Schwann cell lines (Hai, M., et al., 2002) stably transfected with orthogonal reporters - firefly luciferase (Fluc) and beta-lactamase (beta-Lac) - whose expression is driven by an intronic regulatory element of the PMP22 gene (Jones, E.A., et al., 2011) to recapitulate endogenous expression of PMP22. A comprehensive library of approved drugs, the NCGC Pharmaceutical Collection (Huang, R., et al., 2011), was screened in the cross-validating platform of the orthogonal reporter assays to identify drug modulators inhibitory towards PMP22 expression. A set of counter-screens was devised to address non-specific activity of the library. An ATP-dependent CellTiter-Glo assay (developed by Promega Corp) was utilized to control cell viability. In addition, biochemical Fluc enzyme assay was performed to assess direct inhibition of the Fluc enzymatic activity. References Hai, M., Muja, N., DeVries, G.H., Quarles, R.H. and Patel, P.I. Comparative analysis of Schwann cell lines as model systems for myelin gene transcription studies. J Neurosci Res, 2002. 69(4): pp 497-508 Huang, R., Southall, N., Wang, Y., Yasgar A., Shinn P., Jadhav, A. , Nguyen, D.-T. and Austin, C.P., The NCGC pharmaceutical collection: a comprehensive resource of clinically approved drugs enabling repurposing and chemical genomics. Sci Transl Med, 2011. 3(80): p. 80ps16.
# Compounds were transferred to the plates in 23nl, and one microliter/well luciferase enzyme-buffer solution (10 nM P. pyralis luciferase and 50 mM Tris Acetate final concentrations) was dispensed yielding a final reaction volume of […]. Luciferase luminescence was measured by a ViewLux plate reader within 5 minutes of enzyme-buffer addition. The % activity was determined by normalizing to the average readings of PTC124 (a positive control) relative to DMSO (0% Activity). The concentration-effect curves were then classified based on curve quality (r2), response magnitude and degree of measured activity.
# Potency means the concentration at half of the fitted maximal effect.
# Chain of Luciferin 4-monooxygenase (Photinus pyralis) (P08659 whole entry, looked up): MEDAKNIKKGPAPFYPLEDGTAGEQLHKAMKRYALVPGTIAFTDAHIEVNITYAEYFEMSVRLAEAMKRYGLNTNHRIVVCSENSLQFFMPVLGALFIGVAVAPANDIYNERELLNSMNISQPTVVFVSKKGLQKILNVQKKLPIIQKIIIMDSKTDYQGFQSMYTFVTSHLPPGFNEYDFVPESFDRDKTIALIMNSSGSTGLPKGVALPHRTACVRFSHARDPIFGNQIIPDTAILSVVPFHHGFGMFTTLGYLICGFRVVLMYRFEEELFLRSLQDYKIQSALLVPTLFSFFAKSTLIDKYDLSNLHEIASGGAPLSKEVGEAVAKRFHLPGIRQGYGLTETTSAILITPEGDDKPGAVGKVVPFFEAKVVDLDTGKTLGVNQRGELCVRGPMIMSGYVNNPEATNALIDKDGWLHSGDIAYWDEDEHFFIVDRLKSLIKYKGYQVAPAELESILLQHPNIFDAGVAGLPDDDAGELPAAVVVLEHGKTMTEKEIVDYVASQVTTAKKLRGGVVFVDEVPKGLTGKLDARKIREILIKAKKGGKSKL
row,SMILES,Potency
1,COc1ccc2c(=O)c(C)c(-c3ccccc3)oc2c1CN(C)C,inactive
2,CC1C(=O)CC2C3(C)CCC2(C(C)C(=O)O)C(=O)C13 (stereo not given),inactive
3,CCCCCCCCCCCCCCCCCCCCCC(=O)Nc1ccn([C@@H]2O[C@H](CO)[C@@H](O)[C@@H]2O)c(=O)n1,inactive
4,COc1cc2c(cc1OC)[C@@H](Cc1cc(OC)c(OC)c(OC)c1)[N+](C)(CCCOC(=O)CC/C=C/CCC(=O)OCCC[N+]1(C)CCc3cc(OC)c(OC)cc3[C@H]1Cc1cc(OC)c(OC)c(OC)c1)CC2 (stereo not given in full),inactive
5,Nc1ncnc2c1ncn2[C@H]1CC[C@@H](CO)O1,inactive
6,C=CCN1CCCC1CNC(=O)c1cc(S(N)(=O)=O)cc(OC)c1OC (stereo not given),inactive
7,CC1(C)S[C@@H]2[C@H](NC(=O)C3(N)CCCCC3)C(=O)N2[C@H]1C(=O)O,inactive
8,CN1C(=O)OC(C)(C)C1=O,inactive
9,CN(CCO)CC(O)Cn1cnc2c1c(=O)n(C)c(=O)n2C (stereo not given) (tested in a mixture with another compound),inactive
10,CC/C=C\C/C=C\C/C=C\CCCCCCCC(=O)O,inactive
11,OC/C=C/c1ccccc1,inactive
12,CC(=O)Oc1cccc2c1C(=O)c1c(OC(C)=O)cc(C(=O)O)cc1C2=O,inactive
13,C=CC[C@@H]1/C=C(\C)C[C@H](C)C[C@H](OC)[C@H]2O[C@@](O)(C(=O)C(=O)N3CCCC[C@H]3C(=O)O[C@H](/C(C)=C/[C@@H]3CC[C@@H](O)[C@H](OC)C3)[C@H](C)[C@@H](O)CC1=O)[C@H](C)C[C@@H]2OC,inactive
14,CCc1ccc(S(=O)(=O)O)cc1,inactive
15,COC(=O)CCC[N+](C)(C)C,inactive
16,CCC(=O)c1ccc2c(c1)N(CCCN1CCN(CCO)CC1)c1ccccc1S2,inactive
17,C=C(C)C1CC=C(C)CC1 (stereo not given),inactive
18,CO[C@H]1C[C@@H]2CC[C@@H](C)[C@@](O)(O2)C(=O)C(=O)N2CCCC[C@H]2C(=O)O[C@H]([C@H](C)C[C@@H]2CC[C@@H](OC(=O)C(C)(CO)CO)[C@H](OC)C2)CC(=O)[C@H](C)/C=C(\C)[C@@H](O)[C@@H](OC)C(=O)[C@H](C)C[C@H](C)/C=C/C=C/C=C/1C,inactive
19,CCCCCc1ccc(C)cc1O,inactive
20,C[C@H](O)CN(C)C,inactive

row,SMILES,Potency
1,CN[C@@H]1[C@H](O[C@H]2[C@H](O[C@H]3[C@H](O)[C@@H](O)[C@H](N=C(N)N)[C@@H](O)[C@@H]3N=C(N)N)O[C@@H](C)[C@]2(O)C=O)O[C@@H](CO)[C@H](O)[C@H]1O,inactive
2,[O]=[Bi][O]C(=O)[O][Bi]=[O],inactive
3,CC(C)CCCCCCc1ccc(O)cc1,inactive
4,CNC(=O)C[C@@H](N)C(=O)N[C@@H](C(=O)N[C@@H]1C(=O)N2[C@@H]1SC(C)(C)[C@@H]2C(=O)O)c1ccc(O)cc1,inactive
5,O=C(O)[C@H]1CN(C/C=C/P(=O)(O)O)CCN1,inactive
6,CC(C)O,inactive
7,CC(C)NCC(O)COc1ccccc1-n1cccc1 (stereo not given),inactive
8,CCN(CC)CCOc1ccccc1OC,inactive
9,CN=C1C=CC(=C(c2ccc(N(C)C)cc2)c2ccc(N(C)C)cc2)C=C1,14.4 µM (active)
10,C[C@H](N)C(=O)N[C@@H](C)P(=O)(O)O,inactive
11,CCN(CC)CCC(=O)N1c2ccccc2Sc2ccc(Cl)cc21,inactive
12,Nc1ncnc2c1ncn2CCOCP(=O)(O)O,inactive
13,CC(=O)Oc1cccc(C(=O)O)c1OC(C)=O,inactive
14,CC(C)(Oc1ccc(C2CCCc3ccccc32)cc1)C(=O)O (stereo not given),inactive
15,CCCCCCCCCCCCCCCCCC(=O)OC[C@@H](O)[C@H]1OC[C@H](O)[C@H]1O,inactive
16,OCc1ccccc1,inactive
17,CCCCC,inactive
18,CCCCC/C=C\C/C=C\C/C=C\CCCCC(=O)O,inactive
19,CC(C)CCC[C@@H](C)[C@H]1CC[C@H]2[C@@H]3CC=C4C[C@@H](O)CC[C@]4(C)[C@H]3CC[C@]12C,inactive
20,CCC(O)c1ccccc1 (stereo not given),inactive
